# The sample as a whole holds a higher share of the strongest signals than the screen did.
# B1: SUN4 (Saccharomyces cerevisiae), P53616 (protein)
# chain: MGSSHHHHHHSSGLVPRGSHNGSIYGDLADFSGPYEKFEDGTIPCGQFPSGQGVIPISWLDEGGWSGVENTDTSTGGSCKEGSYCSYACQPGMSKTQWPSDQPSDGRSIGGLLCKDGYLYRSNTDTDYLCEWGVDAAYVVSELSNDVAICRTDYPGTENMVIPTYVQAGDSLPLTVVDQDTYYTWQGLKTSAAYYVNNAGISVEDACVWGSSSSGVGNWAPLNFGAGSSDGVAYLSLIPNPNNGNALNFNVKIVAADDSSTVNGECIYENGSFSGGSDGCTVSVTAGKAKFVLYN
# How the values were obtained:
# Experiment in all cases: glycan array binding signal (z-score within array); higher = stronger binding
# Settings in all cases: glycan notation: IUPAC condensed, linker removed; mutation: Q318A
# [1] = target: Fuc(a1-2)Gal(b1-3)GalNAc(b1-4)[Neu5Ac(a2-3)]Gal(b1-4)Glc
# Method in brief: (§1)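 The binding signal is a Z-score computed within each array. Data were drawn from 3228 arrays in the Consortium for Functional Glycomics database, restricted to those with a known protein sequence. Scores were averaged over arrays of the same protein sequence at different concentrations or buffers, and over linkers, and negative values can be taken as non-binding.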
# [2] = target: Fuc(a1-2)Gal(b1-3)GlcNAc(b1-3)[Fuc(a1-2)Gal(b1-3)GlcNAc(b1-6)]GalNAc
# Method in brief: as §1
# [3] = target: Fuc(a1-2)Gal(b1-4)Fuc(a1-3)]GlcNAc(b1-2)Man(a1-3)[Fuc(a1-2)Gal(b1-4)[Fuc(a1-3)]GlcNAc(b1-2)Man(a1-6)]Man(b1-4)GlcNAc(b1-4)GlcNAc
# Method in brief: as §1
# Fuc(a1-2)Gal(b1-4)GlcNAc = target: Fuc(a1-2)Gal(b1-4)GlcNAc
# Method in brief: as §1
# [4] = target: Fuc(a1-2)Gal(b1-4)GlcNAc(b1-2)Man(a1-3)[Fuc(a1-2)Gal(b1-4)GlcNAc(b1-2)Man(a1-6)]Man(b1-4)GlcNAc(b1-4)GlcNAc
# Method in brief: as §1
# [5] = target: Fuc(a1-2)Gal(b1-4)GlcNAc(b1-3)Gal(b1-4)GlcNAc(b1-2)Man(a1-3)[Fuc(a1-2)Gal(b1-4)GlcNAc(b1-3)Gal(b1-4)GlcNAc(b1-2)Man(a1-6)]Man(b1-4)GlcNAc(b1-4)GlcNAc
# Method in brief: as §1
# [6] = target: Fuc(a1-2)[Gal(a1-3)]Gal(b1-4)GlcNAc(b1-2)Man(a1-3)[Fuc(a1-2)[Gal(a1-3)]Gal(b1-4)GlcNAc(b1-2)Man(a1-6)]Man(b1-4)GlcNAc(b1-4)GlcNAc
# Method in brief: as §1
# [7] = target: Fuc(a1-2)[GalNAc(a1-3)]Gal(b1-4)GlcNAc(b1-2)Man
# Method in brief: as §1
# [8] = target: Fuc(a1-2)[GalNAc(a1-3)]Gal(b1-4)GlcNAc(b1-3)Gal(b1-4)GlcNAc
# Method in brief: as §1
# [9] = target: Fuc(a1-2)[GalNAc(a1-3)]Gal(b1-4)GlcNAc(b1-3)GalNAc
# Method in brief: as §1
# [10] = target: Fuc(a1-3)[Gal(b1-4)]GlcNAc6S
# Method in brief: as §1
# Gal(a1-3)Gal(b1-4)GlcNAc = target: Gal(a1-3)Gal(b1-4)GlcNAc
# Method in brief: as §1
# Gal(a1-4)Gal(b1-4)Glc = target: Gal(a1-4)Gal(b1-4)Glc
# Method in brief: as §1
# [11] = target: Gal(b1-3)GalNAc(b1-4)Gal(b1-4)Glc
# Method in brief: as §1
# [12] = target: Gal(b1-3)GlcNAc(b1-3)Gal(b1-4)GlcNAc(b1-3)Gal(b1-4)GlcNAc(b1-2)[Gal(b1-3)GlcNAc(b1-3)Gal(b1-4)GlcNAc(b1-3)Gal(b1-4)GlcNAc(b1-6)]Man(a1-6)[Gal(b1-3)GlcNAc(b1-3)Gal(b1-4)GlcNAc(b1-3)Gal(b1-4)GlcNAc(b1-2)Man(a1-3)]Man(b1-4)GlcNAc(b1-4)[Fuc(a1-6)]GlcNAc
# Method in brief: as §1
# [13] = target: Gal(b1-3)GlcNAc(b1-6)Gal(b1-4)GlcNAc
# Method in brief: as §1
# [14] = target: Gal(b1-3)GlcNAc(b1-6)[Gal(b1-3)]GalNAc
# Method in brief: as §1
# Gal(b1-4)Gal = target: Gal(b1-4)Gal
# Method in brief: as §1
# Gal(b1-4)GlcNAc(b1-2)Man = target: Gal(b1-4)GlcNAc(b1-2)Man
# Method in brief: as §1
# [15] = target: Gal(b1-4)GlcNAc(b1-2)Man(a1-3)[Gal(b1-4)GlcNAc(b1-2)Man(a1-6)][GlcNAc(b1-4)]Man(b1-4)GlcNAc(b1-4)[Fuc(a1-6)]GlcNAc
# Method in brief: as §1
# [16] = target: Gal(b1-4)GlcNAc(b1-3)Gal(b1-4)GlcNAc(b1-3)Gal(b1-4)GlcNAc(b1-2)[Gal(b1-4)GlcNAc(b1-3)Gal(b1-4)GlcNAc(b1-3)Gal(b1-4)GlcNAc(b1-6)]Man(a1-6)[Gal(b1-4)GlcNAc(b1-3)Gal(b1-4)GlcNAc(b1-3)Gal(b1-4)GlcNAc(b1-2)Man(a1-3)]Man(b1-4)GlcNAc(b1-4)[Fuc(a1-6)]GlcNAc
# Method in brief: as §1
# [17] = target: Gal(b1-4)GlcNAc(b1-3)Gal(b1-4)GlcNAc(b1-3)Gal(b1-4)GlcNAc(b1-3)Gal(b1-4)GlcNAc(b1-3)Gal(b1-4)GlcNAc(b1-2)Man(a1-3)[Gal(b1-4)GlcNAc(b1-3)Gal(b1-4)GlcNAc(b1-3)Gal(b1-4)GlcNAc(b1-3)Gal(b1-4)GlcNAc(b1-3)Gal(b1-4)GlcNAc(b1-2)Man(a1-6)]Man(b1-4)GlcNAc(b1-4)[Fuc(a1-6)]GlcNAc
# Method in brief: as §1
# GalNAc(a1-3)GalNAc = target: GalNAc(a1-3)GalNAc
# Method in brief: as §1
# GalNAc(b1-4)Gal(b1-4)Glc = target: GalNAc(b1-4)Gal(b1-4)Glc
# Method in brief: as §1
# GalNAc(b1-4)GlcNAc = target: GalNAc(b1-4)GlcNAc
# Method in brief: as §1
# [18] = target: Glc(a1-6)Glc(a1-6)Glc(a1-6)Glc
# Method in brief: as §1
# [19] = target: GlcNAc(b1-2)Man(a1-3)[GlcNAc(b1-2)Man(a1-6)]Man(b1-4)GlcNAc(b1-4)GlcNAc
# Method in brief: as §1
# [20] = target: GlcNAc(b1-2)[GlcNAc(b1-6)]Man(a1-6)[GlcNAc(b1-2)Man(a1-3)]Man(b1-4)GlcNAc(b1-4)[Fuc(a1-6)]GlcNAc
# Method in brief: as §1
# [21] = target: GlcNAc(b1-3)Gal(b1-4)GlcNAc(b1-6)[GlcNAc(b1-3)Gal(b1-3)]GalNAc
# Method in brief: as §1
# [22] = target: GlcNAc(b1-4)GlcNAc(b1-4)GlcNAc
# Method in brief: as §1
# [23] = target: GlcNAc(b1-6)Gal(b1-4)GlcNAc
# Method in brief: as §1
# Kdn(a2-3)Gal(b1-3)GalNAc = target: Kdn(a2-3)Gal(b1-3)GalNAc
# Method in brief: as §1
# [24] = target: Man(a1-3)[Man(a1-6)]Man(a1-6)[Man(a1-3)]Man
# Method in brief: as §1
# [25] = target: Neu5Ac(a2-3)Gal(b1-3)GalNAc(b1-4)Gal(b1-4)Glc
# Method in brief: as §1
# [26] = target: Neu5Ac(a2-3)Gal(b1-3)GlcNAc(b1-2)[Neu5Ac(a2-3)Gal(b1-3)GlcNAc(b1-4)]Man(a1-6)[Neu5Ac(a2-3)Gal(b1-3)GlcNAc(b1-2)Man(a1-3)]Man(b1-4)GlcNAc(b1-4)GlcNAc
# Method in brief: as §1
# [27] = target: Neu5Ac(a2-3)Gal(b1-4)GlcNAc
# Method in brief: as §1
# [28] = target: Neu5Ac(a2-3)Gal(b1-4)GlcNAc(b1-2)Man
# Method in brief: as §1
# [29] = target: Neu5Ac(a2-3)Gal(b1-4)GlcNAc(b1-3)[Neu5Ac(a2-3)Gal(b1-4)GlcNAc(b1-6)]GalNAc
# Method in brief: as §1
# [30] = target: Neu5Ac(a2-3)Gal(b1-4)GlcNAc(b1-6)[Gal(b1-3)]GalNAc
# Method in brief: as §1
# [31] = target: Neu5Ac(a2-3)Gal(b1-4)[Fuc(a1-3)]GlcNAc(b1-2)Man
# Method in brief: as §1
# [32] = target: Neu5Ac(a2-3)Gal(b1-4)[Fuc(a1-3)]GlcNAc(b1-6)[Neu5Ac(a2-3)Gal(b1-3)]GalNAc
# Method in brief: as §1
# [33] = target: Neu5Ac(a2-6)Gal(b1-4)GlcNAc(b1-2)Man(a1-3)[Gal(b1-4)GlcNAc(b1-2)Man(a1-6)]Man(b1-4)GlcNAc(b1-4)GlcNAc
# Method in brief: as §1
# [34] = target: Neu5Ac(a2-6)Gal(b1-4)GlcNAc(b1-2)Man(a1-3)[Man(a1-6)]Man(b1-4)GlcNAc(b1-4)GlcNAc
# Method in brief: as §1
# [35] = target: Neu5Ac(a2-6)Gal(b1-4)GlcNAc(b1-2)[Neu5Ac(a2-6)Gal(b1-4)GlcNAc(b1-4)]Man(a1-3)[GlcNAc(b1-4)][Neu5Ac(a2-6)Gal(b1-4)GlcNAc(b1-2)[Neu5Ac(a2-6)Gal(b1-4)GlcNAc(b1-6)]Man(a1-6)]Man(b1-4)GlcNAc(b1-4)GlcNAc
# Method in brief: as §1
# [36] = target: Neu5Ac(a2-6)Gal(b1-4)GlcNAc(b1-3)Gal(b1-4)GlcNAc
# Method in brief: as §1
# [37] = target: Neu5Ac(a2-6)GlcNAc(b1-4)GlcNAc(b1-4)GlcNAc
# Method in brief: as §1
# Neu5Gc(a2-6)GalNAc = target: Neu5Gc(a2-6)GalNAc
# Method in brief: as §1
binder,measurement,setting,value
B1,glycan array binding signal (z-score),[1],-0.245
same,glycan array binding signal (z-score),[2],0.442
same,glycan array binding signal (z-score),[3],2.65
same,glycan array binding signal (z-score),Fuc(a1-2)Gal(b1-4)GlcNAc,-0.67
same,glycan array binding signal (z-score),[4],-0.18
same,glycan array binding signal (z-score),[5],1.88
same,glycan array binding signal (z-score),[6],-0.077
same,glycan array binding signal (z-score),[7],-0.198
same,glycan array binding signal (z-score),[8],0.152
same,glycan array binding signal (z-score),[9],0.641
same,glycan array binding signal (z-score),[10],0.316
same,glycan array binding signal (z-score),Gal(a1-3)Gal(b1-4)GlcNAc,-0.246
same,glycan array binding signal (z-score),Gal(a1-4)Gal(b1-4)Glc,2.25
same,glycan array binding signal (z-score),[11],-0.46
same,glycan array binding signal (z-score),[12],2.21
same,glycan array binding signal (z-score),[13],-0.212
same,glycan array binding signal (z-score),[14],-0.256
same,glycan array binding signal (z-score),Gal(b1-4)Gal,-0.573
same,glycan array binding signal (z-score),Gal(b1-4)GlcNAc(b1-2)Man,0.857
same,glycan array binding signal (z-score),[15],-0.281
same,glycan array binding signal (z-score),[16],1.61
same,glycan array binding signal (z-score),[17],2.04
same,glycan array binding signal (z-score),GalNAc(a1-3)GalNAc,-1.37
same,glycan array binding signal (z-score),GalNAc(b1-4)Gal(b1-4)Glc,1.66
same,glycan array binding signal (z-score),GalNAc(b1-4)GlcNAc,0.304
same,glycan array binding signal (z-score),[18],0.21
same,glycan array binding signal (z-score),[19],-0.045
same,glycan array binding signal (z-score),[20],2.54
same,glycan array binding signal (z-score),[21],0.161
same,glycan array binding signal (z-score),[22],0.057
same,glycan array binding signal (z-score),[23],-0.7
same,glycan array binding signal (z-score),Kdn(a2-3)Gal(b1-3)GalNAc,-0.503
same,glycan array binding signal (z-score),[24],1.55
same,glycan array binding signal (z-score),[25],1.67
same,glycan array binding signal (z-score),[26],1.64
same,glycan array binding signal (z-score),[27],-0.355
same,glycan array binding signal (z-score),[28],0.689
same,glycan array binding signal (z-score),[29],2.5
same,glycan array binding signal (z-score),[30],-0.111
same,glycan array binding signal (z-score),[31],-0.965
same,glycan array binding signal (z-score),[32],3.41
same,glycan array binding signal (z-score),[33],-0.494
same,glycan array binding signal (z-score),[34],-1
same,glycan array binding signal (z-score),[35],-0.64
same,glycan array binding signal (z-score),[36],-0.838
same,glycan array binding signal (z-score),[37],-0.241
same,glycan array binding signal (z-score),Neu5Gc(a2-6)GalNAc,-0.69

# Source: the supplement of paper PMC8728848
